Data reported in PubChem BioAssay (NCATS).
Inconclusive results are not listed. Activity calls are given as the source filed them. The call rests on the fitted dose curve.

Test: Cytotoxicity counterscreen for inhibitors of SARS-CoV-2 cell entry (AID 1645845); further: nearly all actives have a fitted effect of over 50% in size
Settings: cell viability (SARS-CoV-2 entry assay cells); series mostly up to 57.1 µM; activity change, negative = cytotoxicity: at the top concentration
Text: Assay Provider: Wei Zheng, Ph.D.
National Center for Advancing Translational Sciences, National Institute of Health, Rockville, MD.
SARS-CoV-2 spike protein, within the viral envelope, mediates viral attachment and infection of host cells. The SARS-CoV-2 spike protein specifically binds to the host receptor ACE2 (Angiotensin-converting enzyme 2). This interaction promotes endocytosis of the viral particle, additional events lead to viral-host cell membrane fusion and release of the viral contents, allowing viral replication.
While SARS-CoV-2 requires BSL-3 facilities for live virus work, pseudo-typed partices (PP) that incorporate SARS-CoV-2 spike proteins without replication elements could facilitate studies on viral entry mechanisms in a BSL-2 setting. This PP cell entry assay could also enable screening of small molecule compound libraries in BSL-2 setting to identify inhibitors of SARS-CoV-2 cell entry. To eliminate false positive compounds, ATP content cytotoxicity assay was screened in the same cell line.
SEQUENCE No. (e.g., 1, 2, 3, etc.); […] (e.g., Cells, Incubation, Reagent, etc.); VALUE and DESCRIPTION.
1. Cells. Seed 1500 HEK293-ACE2 cells (Expi293F with stable expression of human ACE2) in 2 uL/well media (DMEM, 10% FBS, 1x L-glutamine, 1x Pen/Strep, 1 ug/ml puromycin) in white 1536-well assay plates (Greiner #782073).
2. Incubation. Incubate at 37 C with 5% CO2 overnight (~16 h).
3. Compounds. Dispense 23 nL/well compounds in DMSO via pin transfer.
4. Incubation. Incubate for 1 h at 37C 5% CO2.
5. Reagent. Dispense 2 uL/well of media (DMEM, 10% FBS, 1x L-glutamine, 1x Pen/Strep, 1 ug/ml puromycin).
6. Incubation. Incubate at for 48h at 37C 5% CO2
7. Reagent. Dispense 4 uL/well of ATPLite 1step luminescence assay reagent (PerkinElmer #6016739).
8. Incubation. Incubate for 15 min at room temperature.
9. Detection. Read luminescence signal (Viewlux plate reader, PerkinElmer). Data was normalized with wells containing cells as 100%, and wells without cells (media only control) as 0%.
On the % scale 0 is the no-effect control and ±100 the full control effect; potency means the concentration at half of the fitted maximal effect.

SMILES | outcome | Potency | activity change, negative = cytotoxicity
CN[C@@H](C)[C@H]1[C@H](O)C[C@@]2(C)[C@@H]3CC[C@H]4C(C)(C)[C@@H](NC)CC[C@@]45C[C@@]35CC[C@]12C | inactive [at 11.3 µM] | – | –
CC(=O)NC(CS)C(=O)O (stereo not given) | inactive | – | –
CC(/C=C/C=C(\C)C(=O)O[C@@H]1O[C@H](CO[C@@H]2O[C@H](CO)[C@@H](O)[C@H](O)[C@H]2O)[C@@H](O)[C@H](O)[C@H]1O)=C\C=C\C=C(C)\C=C\C=C(/C)C(=O)O[C@@H]1O[C@H](CO[C@@H]2O[C@H](CO)[C@@H](O)[C@H](O)[C@H]2O)[C@@H](O)[C@H](O)[C@H]1O | inactive | – | –
Oc1cc2c(cc1O)C1c3ccc(O)c(O)c3OCC1(O)C2 (stereo not given) | inactive | – | –
N#Cc1c(C2CCNCC2)cc(-c2c(O)cccc2OCC2CC2)nc1N | – | 7.94 µM (active) | –
CC(=O)OC1C(C)OC(Oc2c(-c3ccc(O)cc3)oc3cc(O)cc(O)c3c2=O)C(O)C1OC(C)=O (stereo not given) | – | – | -1.63% (inactive)
c1cc(OCCN2CCCCC2)cc(-c2n[nH]c3ccc(-c4ncn[nH]4)cc23)c1 | inactive | – | –
NC[C@H]1O[C@H](O[C@H]2[C@@H](O)[C@@H](O[C@H]3O[C@H](CO)[C@@H](O)[C@H](N)[C@@H]3O)[C@H](N)C[C@@H]2N)[C@H](N)C[C@H]1O | inactive [at 11.3 µM] | – | –
Cc1ccc2c(=O)c3cccc(CC(=O)O)c3oc2c1C | inactive | – | –
Cc1c(NC(=O)c2ccc(C(C)(C)C)cc2)cccc1-c1cn(C)c(=O)c(Nc2ccc(C(=O)N3CCOCC3)cc2)n1 | inactive | – | –
COc1nccc(-c2c(-c3ccc(F)cc3)ncn2C2CCNCC2)n1 | inactive | – | –
Cc1ccccc1-n1c(Cn2nc(-c3cccc(O)c3)c3c(N)ncnc32)nc2cccc(C)c2c1=O | inactive | – | –
CN(C)CC[C@H](CSc1ccccc1)Nc1ccc(S(=O)(=O)NC(=O)c2ccc(N3CCN(Cc4ccccc4-c4ccc(Cl)cc4)CC3)cc2)cc1[N+](=O)[O-] | inactive | – | –
Cc1ncc(C[n+]2csc(CCO)c2C)c(N)n1 | – | – | 3.66% (inactive)
CN(C)CCCN1c2ccccc2CCc2ccccc21 | – | – | -18.1% (inactive)
CC(C=CC=C(C)C=CC1=C(C)CCCC1(C)C)=CC=CC=C(C)C=CC=C(C)C=CC1=C(C)CCCC1(C)C | inactive [at 0.702 µM] | – | –
Nc1ncnc2c1nc(Cl)n2[C@@H]1O[C@H](CO)[C@@H](O)[C@@H]1O | – | – | -29.8% (inactive)
O=C1CCCC(=O)C1C(=O)c1ccc(C(F)(F)F)cc1[N+](=O)[O-] | – | inactive | –
CN(C(Cc1ccc(OS(=O)(=O)c2cccc3cnccc23)cc1)C(=O)N1CCN(c2ccccc2)CC1)S(=O)(=O)c1cccc2cnccc12 (stereo not given) | inactive | – | –
CCc1ccc(OCc2ccccc2C(=O)Nc2ccc3nc(C)cc(N)c3c2)cc1 | – | 15.8 µM (active) | –

SMILES | outcome | Potency | activity change, negative = cytotoxicity
COc1ccc(CC2c3cc(OC)c(OC)cc3CC[N+]2(C)CCC(=O)OCCCCCOC(=O)CC[N+]2(C)CCc3cc(OC)c(OC)cc3C2Cc2ccc(OC)c(OC)c2)cc1OC (stereo not given) | – | inactive | –
O=c1c(O)c(-c2ccc(O)c(O)c2)oc2cc(O)ccc12 | – | – | -4.62% (inactive)
c1cc(N[C@@H]2CCNC2)nc(-c2cnc3ccc(-c4cn[nH]c4)cn23)c1 | – | 31.6 µM (active) | –
CC1=C(/C=C/C(C)=C/C=C/C(C)=C\C(=O)O)C(C)(C)CCC1 | – | inactive | –
O=C([C@@H](Cc1cccc(C(F)(F)F)c1)NS(=O)(=O)c1cc(F)c2c(c1)CCNC2)N1CCCC1 | inactive | – | –
CC(C)CNc1ccnc(NCc2csc(-c3ccccc3)n2)n1 | – | 22.4 µM (active) | –
CC[C@H]1/C=C\C=C/C[C@@H](C)[C@H](O)[C@@](C)(O)C(=O)[C@@H](C)[C@H](O)[C@@H](C)C(=O)[C@@H](C)[C@H](O)[C@@H](C)/C=C\C(=O)O[C@@H]2[C@H](C)[C@H](CC1)O[C@]1(CC[C@H](C)[C@H](C[C@@H](C)O)O1)[C@H]2C | – | 20 µM (active) | –
CN(C)Cc1cccc(N=C(c2ccccc2)c2c(O)[nH]c3cc(C(=O)N(C)C)ccc23)c1 | – | – | -19.3% (inactive)
C[C@H](NC(=O)c1sccc1OCc1ccc(Cl)cc1)c1ccccc1 | – | – | -13.6% (inactive)
C[C@@H](O)[C@H]1C(=O)N2C(C(=O)OCOC(=O)C(C)(C)C)=C(SC3CN(C4=NCCS4)C3)[C@H](C)[C@H]12 | inactive | – | –
Nc1ncnc2nc(-c3ccc(N4CCOCC4)nc3)cc(-c3cccc(Br)c3)c12 | inactive | – | –
CN(C)S(=O)(=O)c1ccc2c(c1)C(=Cc1cc3c([nH]1)CCCC3)C(=O)N2 | – | – | 1.63% (inactive)
CCCc1c(OCCCOc2ccc(OCC(=O)O)cc2)ccc(C(C)=O)c1O | inactive | – | –
CC(O)[C@H]1CC[C@H]2[C@@H]3CC[C@@H]4C[C@@H](O)CC[C@]4(C)[C@H]3CC[C@]12C (stereo not given in full) | – | – | 0.488% [at 114 µM] (inactive)
CC(=O)OC(C)(C)/C=C/C(=O)[C@](C)(O)[C@H]1C(O)C[C@@]2(C)[C@@H]3CC=C4[C@@H](C=C(O[C@@H]5O[C@H](CO)[C@@H](O)[C@H](O)[C@H]5O)C(=O)C4(C)C)[C@]3(C)C(=O)C[C@]12C (stereo not given in full) | inactive [at 19 µM] | – | –
Nc1nc(N)c(N=O)c(OCC2CCCCC2)n1 | – | – | 3.47% (inactive)
CCCCCCCCCCCC1=C(O)C(=O)C=C(O)C1=O | inactive | – | –
N#CC(c1ccnc(NCCc2cccnc2)n1)c1nc2ccccc2s1 (stereo not given) | inactive | – | –
C[C@@H]1CC[C@@]2(OC1)OC1CC3C4CC=C5CC(O)CCC5(C)C4CCC3(C)C1[C@@H]2C (stereo not given in full) | – | – | 1.03% (inactive)
OC[C@H]1OC(O)C[C@@H](O)[C@H]1O (stereo not given in full) | – | – | -1.46% (inactive)
